Laboratory results from PubChem BioAssay (NCI).
This is part of a sample that, as a whole, favours compounds with a hit. Of some 83,000 tested, about 20% had one in any assay.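 Cells were grown in 96-well plates and exposed to the test compound at a single concentration for 48 hours; results are reported as percent growth, with values below 10 considered active.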 Values without a mark were called inactive. Activity calls are given as the source filed them.

Columns and labels:
Assay in all cases: NCI-60 one-dose screen, 48 h (100 = growth as untreated, 0 = no growth, -100 = all killed)
Conditions in all cases: 10 µM unless noted
NCI-H23 lung = system: NCI-H23 lung
NCI-H322M lung = system: NCI-H322M lung
NCI-H460 lung = system: NCI-H460 lung
HOP-92 NSCLC = system: HOP-92 NSCLC
NCI-H522 lung = system: NCI-H522 lung
A549/ATCC NSCLC = system: A549/ATCC NSCLC
786-0 renal = system: 786-0 renal
COLO 205 colon = system: COLO 205 colon
DU-145 prostate = system: DU-145 prostate
K-562 leukemia = system: K-562 leukemia
MALME-3M melanoma = system: MALME-3M melanoma
MDA-MB-231 breast = system: MDA-MB-231 breast
RXF 393 renal = system: RXF 393 renal
SF-268 CNS = system: SF-268 CNS
SF-295 CNS = system: SF-295 CNS
SF-539 CNS = system: SF-539 CNS
UACC-257 melanoma = system: UACC-257 melanoma
M14 melanoma = system: M14 melanoma
HOP-62 NSCLC = system: HOP-62 NSCLC
HCT-15 colon = system: HCT-15 colon

Row | SMILES | growth (NCI-H23 lung) | growth (NCI-H322M lung) | growth (NCI-H460 lung) | growth (HOP-92 NSCLC) | growth (NCI-H522 lung) | growth (A549/ATCC NSCLC) | growth (786-0 renal) | growth (COLO 205 colon) | growth (DU-145 prostate) | growth (K-562 leukemia) | growth (MALME-3M melanoma) | growth (MDA-MB-231 breast) | growth (RXF 393 renal) | growth (SF-268 CNS) | growth (SF-295 CNS) | growth (SF-539 CNS) | growth (UACC-257 melanoma) | growth (M14 melanoma) | growth (HOP-62 NSCLC) | growth (HCT-15 colon)
1 | CC[C@H](C)[C@@H](C(=O)OC)n1cc(CNC(=O)[C@@H](Cc2ccccc2)NC(=O)OCc2ccccc2)nn1 | 104% | 95.5% | 104% | 96.4% | 87.4% | 87.2% | 106% | 122% | 104% | 95.9% | 100% | 101% | 104% | 93.8% | 99.4% | 104% | 95.8% | 109% |  | 
2 | COc1ccc(CCN2CCC(CN(C)Cc3cnn(-c4ccccc4)c3)CC2)cc1 | 31.9% | 46.4% |  | 37.3% | 43.7% | 4.78% (active) | 25.6% | 30.1% | 28.6% | 10.4% | 18.4% | 21.6% | 35% | 21% | 47.5% | 19.7% | 19.1% | -19.2% (active) | 30% | 26.2%
3 | CNC(=O)c1cc(Oc2ccc(CC(=O)Nc3cc(C(C)(C)C)cn3C)cc2)ccn1 | 50.2% | 93% | 74.8% | 84% | 75.1% | 68.9% | 89.7% |  | 93.9% | 35.5% | 50.6% | 67.8% | 105% | 86.4% | 45.4% | 68.3% | 56.5% | 84.7% |  | 93.8%
4 | COc1cccc(/C=C/C(=O)c2c(C)nc3ccccc3c2/C=C/c2ccccc2)c1OC | 31.2% | 45.3% | 2.78% (active) | 60.7% | 3.88% (active) | 30.9% | 42.4% | 56.3% | 4.24% (active) | 9.13% (active) | 69.1% | 20.9% | 15.4% | 38.8% | 46.5% | 58.8% | 46.1% | 36.3% |  | 5.81% (active)
5 | CCC1=C[C@@H]2CN(C1)Cc1c([nH]c3ccccc13)[C@@](C(=O)OC)(c1cc3c(cc1OC)N(C)[C@H]1[C@@](O)(C(=O)OC)[C@H](OC(C)=O)[C@]4(CC)[C@@H]5C[C@@H]5CN5CC[C@]31[C@@H]54)C2 | 5.89% (active) | 49.3% | 0.48% (active) | 21.2% |  | 13.9% | 11.2% | -86% (active) | -17.9% (active) | -10% (active) | -63.9% (active) | -45.4% (active) | 29.5% | 8.9% (active) | 20.1% | -17.5% (active) | 32.8% | -22.3% (active) |  | 13.4%
6 | CSc1nc2c(c(=O)n1C)N=C1c3ccccc3C(=O)C1C(c1ccccc1)N2 (centres undefined) | 85% | 95.1% | 76.2% | 28.7% | 103% | 81.6% | 91.9% | 73.5% | 81.9% | 32.9% | 42.6% | 82.8% |  | 81.7% | -10.6% (active) | 68% | 102% | 62.2% |  | 62.4%
7 | CCOC(=O)c1cc2c(n1Cc1ccccc1OC)-c1oncc1CCC2 | 45.3% | 86% | 18.4% | 57% | 19.2% | 36.6% | 49.6% | 2.53% (active) | 33.2% | 10.5% | 20.7% | 53% | 5.36% (active) | 57.6% | 17% | 3.92% (active) | 50.4% | 35% |  | 30.9%
8 | COc1ccc(Nc2nc(N/N=C/c3ccc(O)cc3)nc(Nc3ccc([N+](=O)[O-])cc3)n2)cc1 | 103% | 110% | 107% | 109% | 95.3% | 104% | 105% | 111% |  | 103% | 114% | 109% | 121% | 128% | 89.2% | 110% | 99.9% | 108% |  | 107%
9 | Clc1ccc(Oc2ccc(Nc3ncnc4onc(-c5ccccc5)c34)cc2)c(Cl)c1 | 89.4% | 111% | 101% | 102% | 73.2% | 91.2% | 96.3% | 105% | 106% | 78.1% | 105% | 99.7% | 120% | 102% | 97% | 98.8% | 99% | 95.6% |  | 89%
10 | O=C1N=c2ccccc2=C1c1sc(=Nc2ccccc2)n(Nc2ccccc2)c1O | 102% | 107% | 101% | 102% | 90.9% |  | 101% | 116% | 115% | 94.4% | 108% | 95.1% | 107% | 99.5% | 102% | 104% | 106% | 99.7% |  | 102%
11 | CCOC(=O)c1sc(-c2ccc(OS(=O)(=O)c3cccs3)c(C=O)c2)nc1C | 11.4% |  | 3.56% (active) | 11.9% | -2.27% (active) | 32.5% | 5.71% (active) | 79.6% | 8.94% (active) | 4.3% (active) | -5.26% (active) | -16.8% (active) | 19% | 9.2% (active) | -8.21% (active) | -26.2% (active) | 32.1% | -17.6% (active) | 22.5% | 1.42% (active)
12 | COc1cc(/C=C/C(=O)c2ccc(Cl)cc2)cc(CN2CCCCC2)c1O | 92.6% | 91.6% | 94.3% | 75.5% | 77.2% | 94.6% | 91.6% |  | 103% | 70.4% | 82.2% | 83.2% | 97.6% | 91.1% | 97.9% | 92.1% | 92.3% | 91.4% |  | 
13 | OC(CNC1CCCCC1)Cn1c2ccc(I)cc2c2cc(I)ccc21 (centres undefined) | 76.6% | 75.8% | 70.1% | -0.53% (active) | 67.5% | 75% | 77.7% | 104% | 101% | 54.4% | 68.9% | 56.3% | 78.3% | 91.8% | 47.2% | 77.5% | 84.8% | 68.7% |  | 65.7%
14 | CCOC(=O)C1=C(C)c2ccc(OC)c(OC)c2C1 | 91.8% | 99.2% | 118% | 79.2% | 78.6% | 87% | 81.4% | 113% | 115% | 102% | 123% | 117% | 93.8% | 108% | 99.5% | 91.9% | 98.4% | 126% |  | 97.3%
15 | O=C(CSc1ccc2nnc(-c3cccc(F)c3)n2n1)Nc1ccc2c(c1)OCO2 | 76.5% | 85% | 81.1% | -6.23% (active) | 85.4% | 52.8% | 93.6% | 112% | 77.1% | 74.2% | 81% | 48.9% | 98.5% | 51.3% | 91.6% | 84.3% | 94.8% | 83.9% |  | 66.1%
16 | COc1ccc(-c2cn[nH]c2-c2cc(OC)c(OC)c(OC)c2)cc1OCc1ccccc1 | 33.2% | 49.1% | 12.2% | 31.4% | -19.7% (active) | 37.7% | 21.5% | 104% | 65.2% |  | 36.6% | 46.1% |  | 27% | -1.63% (active) | -19.8% (active) | 47.6% | 10.7% |  | 23.7%
